Source: paper PMC8384837, “Expanding the binding specificity for RNA recognition by a PUF domain”

Tests used:
Assay in all cases: yeast three-hybrid, YBZ-1, SC-Leu-His + 0.5 mM 3-AT, 4 days
Conditions in all cases: tags: N-Gal4 AD-HA kept; label: inside an RPR1-promoter hybrid RNA with tandem MS2 sites; ssRNA
PUM1 PUF domain R7-RIL = PUM1 PUF domain R7-RIL (Homo sapiens, UniProt Q14671 828-1176, S1079R;N1080I;E1083L)
Summary of the method: (§1)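 Pumilio-1 PUF domain libraries, randomized at the three base-contacting residues of each repeat, were co-expressed with matching RNA elements from a centromeric plasmid in strain YBZ-1, which carries a LexA–MS2 coat fusion and a HIS3 reporter. Transformants grew for four days on SC-Leu (input) or on SC-Leu-His + 0.5 mM 3-AT (selection), and the repeat regions were PCR-amplified and Illumina-sequenced. The interaction score is the log change in variant frequency from input to selection. That logarithm is base 2, with a pseudocount of 1 where a variant was absent.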

PUM1 PUF domain R2-GWG = PUM1 PUF domain R2-GWG (Homo sapiens, UniProt Q14671 828-1176, N899G;Y900W;Q903G)
Summary of the method: as §1

PUM1 PUF domain R2-NRG = PUM1 PUF domain R2-NRG (Homo sapiens, UniProt Q14671 828-1176, Y900R;Q903G)
Summary of the method: as §1

PUM1 PUF domain R1-RYL = PUM1 PUF domain R1-RYL (Homo sapiens, UniProt Q14671 828-1176, S863R;R864Y;Q867L)
Summary of the method: as §1

PUM1 PUF domain R8-AYK = PUM1 PUF domain R8-AYK (Homo sapiens, UniProt Q14671 828-1176, N1122A;Q1126K)
Summary of the method: as §1

PUM1 PUF domain R8-RFL = PUM1 PUF domain R8-RFL (Homo sapiens, UniProt Q14671 828-1176, N1122R;Y1123F;Q1126L)
Summary of the method: as §1

PUM1 PUF domain R8-RWR = PUM1 PUF domain R8-RWR (Homo sapiens, UniProt Q14671 828-1176, N1122R;Y1123W;Q1126R)
Summary of the method: as §1

PUM1 PUF domain R5-RMP = PUM1 PUF domain R5-RMP (Homo sapiens, UniProt Q14671 828-1176, C1007R;R1008M;Q1011P)
Summary of the method: as §1

PUM1 PUF domain R5-SFS = PUM1 PUF domain R5-SFS (Homo sapiens, UniProt Q14671 828-1176, C1007S;R1008F;Q1011S)
Summary of the method: as §1

PUM1 PUF domain R3-GHP = PUM1 PUF domain R3-GHP (Homo sapiens, UniProt Q14671 828-1176, C935G;R936H;Q939P)
Summary of the method: as §1

PUM1 PUF domain R7-KYK = PUM1 PUF domain R7-KYK (Homo sapiens, UniProt Q14671 828-1176, S1079K;N1080Y;E1083K)
Sequence of PUM1 PUF domain R7-KYK (Q14671 828-1176 S1079K/N1080Y/E1083K): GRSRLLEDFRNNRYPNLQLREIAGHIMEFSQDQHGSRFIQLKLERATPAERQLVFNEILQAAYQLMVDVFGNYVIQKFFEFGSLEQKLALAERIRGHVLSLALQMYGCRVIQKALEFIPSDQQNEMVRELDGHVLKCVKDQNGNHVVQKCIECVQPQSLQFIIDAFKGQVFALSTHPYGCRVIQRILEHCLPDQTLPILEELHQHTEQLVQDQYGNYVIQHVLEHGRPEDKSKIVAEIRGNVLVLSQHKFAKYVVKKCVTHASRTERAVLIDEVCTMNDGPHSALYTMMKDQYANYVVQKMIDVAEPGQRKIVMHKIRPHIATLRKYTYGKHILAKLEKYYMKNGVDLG
Summary of the method: as §1

“GGCUAGAACUAGUGGAUCCCCCGGCGCCCGGCGGCUCGAGCCCGGGUAAGUUUAAAUAGUCUGCAUGCCGCCGGGCGCCAUGCCUGCAGGUCGACUCUAGAAAACAUG” was tested, and the binding signal (PUM1 PUF domain R7-RIL) was 2.38 log2 enrichment (interaction score).
With “GGCUAGAACUAGUGGAUCCCCCGGCGCCCGGCGGCUCGAGCCCGGGUAAGUGUAAAAAGUCUGCAUGCCGCCGGGCGCCAUGCCUGCAGGUCGACUCUAGAAAACAUG” the binding signal (PUM1 PUF domain R2-GWG) was 3.32 log2 enrichment (interaction score) and the binding signal (PUM1 PUF domain R2-NRG) was 2.91 log2 enrichment (interaction score).
In the case of “GGCUAGAACUAGUGGAUCCCCCGGCGCCCGGCGGCUCGAGCCCGGGUAAGUGUAAAUCGUCUGCAUGCCGCCGGGCGCCAUGCCUGCAGGUCGACUCUAGAAAACAUG”, the binding signal (PUM1 PUF domain R1-RYL) is reported as 2.26 log2 enrichment (interaction score).
In the case of “GGCUAGAACUAGUGGAUCCCCCGGCGCCCGGCGGCUCGAGCCCGGGUAAGCGUAAAUAGUCUGCAUGCCGCCGGGCGCCAUGCCUGCAGGUCGACUCUAGAAAACAUG”, the binding signal (PUM1 PUF domain R8-AYK) is reported as 4.11 log2 enrichment (interaction score), the binding signal (PUM1 PUF domain R8-RFL) is reported as 5.36 log2 enrichment (interaction score) and the binding signal (PUM1 PUF domain R8-RWR) is reported as 7 log2 enrichment (interaction score).
For “GGCUAGAACUAGUGGAUCCCCCGGCGCCCGGCGGCUCGAGCCCGGGUAAGUGUCAAUAGUCUGCAUGCCGCCGGGCGCCAUGCCUGCAGGUCGACUCUAGAAAACAUG”, the binding signal (PUM1 PUF domain R5-RMP) was 4.09 log2 enrichment (interaction score) and the binding signal (PUM1 PUF domain R5-SFS) was 3.78 log2 enrichment (interaction score).
With “GGCUAGAACUAGUGGAUCCCCCGGCGCCCGGCGGCUCGAGCCCGGGUAAGUGUAAUUAGUCUGCAUGCCGCCGGGCGCCAUGCCUGCAGGUCGACUCUAGAAAACAUG” the binding signal (PUM1 PUF domain R3-GHP) was 4.31 log2 enrichment (interaction score).
For “GGCUAGAACUAGUGGAUCCCCCGGCGCCCGGCGGCUCGAGCCCGGGUAAGUAUAAAUAGUCUGCAUGCCGCCGGGCGCCAUGCCUGCAGGUCGACUCUAGAAAACAUG”, the binding signal (PUM1 PUF domain R7-KYK) was 4.11 log2 enrichment (interaction score).
In the case of “GGCUAGAACUAGUGGAUCCCCCGGCGCCCGGCGGCUCGAGCCCGGGUAAGUCUAAAUAGUCUGCAUGCCGCCGGGCGCCAUGCCUGCAGGUCGACUCUAGAAAACAUG”, the binding signal (PUM1 PUF domain R7-KYK) is reported as 5.83 log2 enrichment (interaction score).
